Test results reported in PubChem BioAssay (Tox21).
A number with no mark means an inactive call. Inconclusive results are not listed. Entries that show only a call come without a potency. The source made the active and inactive calls. Unless noted, calls come from the whole dose curve; as a rule, active = well fitted curve in the direction sought with a large enough effect in the repeat runs; inconclusive = weak or mixed curves; inactive = no such curve, though single readings can be large; an effect the other way counts as inactive or inconclusive.

Columns and labels:
[1] = qHTS assay for small molecule agonists of the p53 signaling pathway (AID 651631; calls by dose curve; note: nearly all actives have a fitted effect of over 15% in size)
In short: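 Fluorescence intensity from cleaved LiveBLAzer B/G substrate (2 h, room temperature) served as the signal. Beforehand, HCT-116 reporter cells bearing p53 response elements were treated 16 h at 37 °C with DMSO-dissolved compounds.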

[2] = qHTS assay for small molecules that induce genotoxicity in human embryonic kidney cells expressing luciferase-tagged ATAD5 (AID 651632); note: nearly all actives have a fitted effect of over 15% in size
In short: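 A rise in luciferase signal from ATAD5-tagged HEK293T cells marks genetic stress. Cells were exposed to compounds for 16 hr at 37C, 5% CO2, then luciferase was quantified after a 30 min room-temperature incubation with Amplite.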

[3] = qHTS assay for small molecule agonists of the p53 signaling pathway - cell viability (AID 651633; calls by dose curve;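 note: p53RE-bla HCT reporter cells with a stable beta-lactamase p53 reporter; series mostly up to about 83 µM; nearly all actives have a fitted effect of over 30% in size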)
In short: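 Viability counter-read: CellTiter-Glo luminescence (30 min, room temperature) in the same p53RE-bla plates. These plates had been exposed to compounds for 16 h at 37 C.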

[4] = qHTS assay for small molecules that induce genotoxicity in human embryonic kidney cells expressing luciferase-tagged ATAD5 - cell viability (AID 651634; calls by dose curve; note: nearly all actives have a fitted effect of over 25% in size)
In short: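 Cytotoxicity counter-readout: after 15.5 hr compound treatment at 37C, live-cell protease activity in ATAD5-luciferase HEK293T cells measured by CellTiter-Fluor fluorescence, 30 min development at 37C.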

[5] = qHTS assay for small molecule disruptors of the mitochondrial membrane potential - cell viability (AID 720634; calls by dose curve;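 note: human HepG2 liver cancer cells; series mostly up to about 83 µM; nearly all actives have a fitted effect of over 20% in size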)
In short: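 Cytotoxicity was quantified from ATP content by CellTiter-Glo luminescence in the same wells as the MMP dye read-out. HepG2 (2,000 cells/well) were plated overnight and exposed to compounds for 1 hr at 37 C.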

[6] = qHTS assay for small molecule disruptors of the mitochondrial membrane potential (AID 720635); note: potency is the fitted concentration of half-maximal effect
In short: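 Mitochondrial membrane potential tracked with Mito-MPS dye, red aggregates (ex 540/em 590 nm) against green monomers (ex 490/em 535 nm). Compound treatment 1 hr at 37C, dye 30 min in HepG2.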

[7] = qHTS assay to test for compound auto fluorescence at 590 nm (red) in HepG2 cells (AID 720674)
In short: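 1 hr compound incubation on HepG2 cells, 37 C, 5% CO2; plate read ex 540 nm / em 590 nm; intensities reported as Rose Bengal sodium equivalents.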

[8] = qHTS assay to test for compound auto fluorescence at 535 nm (green) in HepG2 cells (AID 720675)
[9] = qHTS assay to test for compound auto fluorescence at 460 nm (blue) in HEK293 cells (AID 720678)
In short: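 HEK293 cells (2,000/well, medium with 10% dialyzed FBS) attached 4-5 hr, then exposed to compound overnight at 37C, 5% CO2. Blue fluorescence read at 405/460 nm, with triamterene as reference fluorophore.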

[10] = qHTS assay to test for compound auto fluorescence at 590 nm (red) in HEK293 cells (AID 720679)
In short: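 HEK293 cells (2,000/well, 10% dialyzed FBS) attached 4-5 hr, then dosed with compound or DMSO and incubated overnight at 37C, 5% CO2. Red fluorescence read at 540/590 nm, Rose Bengal sodium as reference fluorophore.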

[11] = qHTS assay to test for compound auto fluorescence at 535 nm (green) in HEK293 cells (AID 720680)
[12] = qHTS assay to test for compound auto fluorescence at 460 nm (blue) in HEK293 cell free culture (AID 720681)
In short: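 Blue fluorescence (Ex 405/Em 460 nm, triamterene-equivalent) was read immediately after pin transfer of compound or DMSO into medium (DMEM, 10% FBS) without cells.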

[13] = qHTS assay to test for compound auto fluorescence at 535 nm (green) in HEK293 cell free culture (AID 720682)
In short: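 Intrinsic compound fluorescence is measured in culture medium containing 10% FBS, with excitation at 485 nm and detection at 535 nm, referenced to fluorescein.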

[14] = qHTS assay to test for compound auto fluorescence at 590 nm (red) in HEK293 cell free culture (AID 720683)
In short: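 Red-channel autofluorescence of compounds in culture medium (DMEM, 10% FBS), no cells, measured at 540/590 nm. Rose Bengal sodium is the reference fluorophore for equivalence.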

[15] = qHTS assay to test for compound auto fluorescence at 590 nm (red) in HepG2 cell free culture (AID 720684)
In short: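 Cell-free; medium MEM + 10% FBS; compound or DMSO added by pintool; read Ex 540/Em 590 nm; Rose Bengal sodium as red reference fluorophore.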

[16] = qHTS assay to test for compound auto fluorescence at 460 nm (blue) in HepG2 cell free culture (AID 720685)
In short: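 Cell-free plates of MEM plus 10% FBS received 23 nL compound or DMSO vehicle; blue-channel (405/460 nm) intensity scored against triamterene as reference fluorophore.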

[17] = qHTS assay to test for compound auto fluorescence at 535 nm (green) in HepG2 cell free culture (AID 720686)
[18] = qHTS assay to test for compound auto fluorescence at 460 nm (blue) in HepG2 cells (AID 720687)
In short: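 Blue-channel autofluorescence (Ex/Em 405/460 nm, triamterene-equivalent) was measured after 1 hr compound exposure at 37 C, 5% CO2. Cells were HepG2, plated overnight at 37 C in MEM plus 10% FBS.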

[19] = target: Glucocorticoid receptor (Homo sapiens) (UniProt P04150); experiment: qHTS assay to identify small molecule agonists of the glucocorticoid receptor (GR) signaling pathway (AID 720691; active = well fitted activation curve with a large enough effect in the signal ratio in the repeat runs, not every such curve was filed as active; the % refers to the signal ratio; note: potency is the fitted concentration of half-maximal effect)
Glucocorticoid receptor (Homo sapiens), sequence (P04150 whole entry, looked up): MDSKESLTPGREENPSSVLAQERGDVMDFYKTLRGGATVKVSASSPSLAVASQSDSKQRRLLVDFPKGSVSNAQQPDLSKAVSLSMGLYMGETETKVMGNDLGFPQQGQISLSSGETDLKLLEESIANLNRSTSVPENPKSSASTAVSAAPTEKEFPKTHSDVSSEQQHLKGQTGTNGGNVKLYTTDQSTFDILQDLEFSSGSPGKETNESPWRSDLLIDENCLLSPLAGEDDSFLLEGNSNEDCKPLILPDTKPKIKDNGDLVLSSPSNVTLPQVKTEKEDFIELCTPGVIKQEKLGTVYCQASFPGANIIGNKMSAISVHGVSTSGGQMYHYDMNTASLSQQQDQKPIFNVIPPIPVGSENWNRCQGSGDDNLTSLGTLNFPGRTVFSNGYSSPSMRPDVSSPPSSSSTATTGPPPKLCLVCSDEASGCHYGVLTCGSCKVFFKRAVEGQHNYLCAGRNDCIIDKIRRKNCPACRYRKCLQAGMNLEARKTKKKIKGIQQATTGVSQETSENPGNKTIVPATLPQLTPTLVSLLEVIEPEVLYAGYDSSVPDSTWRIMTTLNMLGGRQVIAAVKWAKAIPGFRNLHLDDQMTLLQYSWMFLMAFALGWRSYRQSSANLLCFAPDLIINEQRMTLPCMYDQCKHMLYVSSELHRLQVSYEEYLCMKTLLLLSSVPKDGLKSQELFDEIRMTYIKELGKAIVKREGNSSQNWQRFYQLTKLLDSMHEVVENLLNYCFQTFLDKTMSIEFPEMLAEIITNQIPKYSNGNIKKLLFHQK
In short: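 Agonist-mode qHTS in HeLa cells stably expressing a glucocorticoid-response-element beta-lactamase reporter. Fluorescence intensity read with FRET substrate (2 h, room temperature) after 18 h compound treatment at 37 C.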

[20] = target: Glucocorticoid receptor (Homo sapiens) (UniProt P04150); experiment: qHTS assay to identify small molecule antagonists of the glucocorticoid receptor (GR) signaling pathway (AID 720692; active = well fitted inhibition curve with a large enough effect in the signal ratio in the repeat runs, not every such curve was filed as active; the % refers to the signal ratio)
In short: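 Inhibition of dexamethasone-driven (5 nM final) beta-lactamase expression was measured in GRE-reporter HeLa cells over 18 h at 37C. Fluorescence was read after 2 h with the B/G FRET substrate at room temperature.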

CC(CO)(CO)C(=O)O
Potency [1]: inactive | Potency [2]: inactive | Potency [3]: inactive | Potency [4]: inactive | outcome [5]: inactive | Potency [6]: inactive | outcome [7]: inactive | outcome [8]: inactive | Potency [9]: inactive | outcome [10]: inactive | outcome [11]: inactive | Potency [12]: inactive | outcome [13]: inactive | outcome [14]: inactive | outcome [15]: inactive | Potency [16]: inactive | outcome [17]: inactive | Potency [18]: inactive

BrC(Br)C(Br)Br
Potency [1]: inactive | Potency [2]: inactive | Potency [3]: inactive | Potency [4]: inactive | outcome [5]: inactive | Potency [6]: inactive | outcome [7]: inactive | outcome [8]: inactive | Potency [9]: inactive | outcome [11]: inactive | Potency [12]: inactive | outcome [13]: inactive | outcome [14]: inactive | outcome [15]: inactive | Potency [16]: inactive | outcome [17]: inactive | Potency [18]: inactive | Potency [19]: inactive | Potency [20]: inactive

CCO[Si](C)(CCCOCC1CO1)OCC (stereo unspecified)
Potency [1]: inactive | Potency [2]: inactive | Potency [3]: inactive | Potency [4]: inactive | outcome [5]: inactive | Potency [6]: inactive | outcome [7]: inactive | Potency [9]: inactive | outcome [10]: inactive | outcome [11]: inactive | Potency [12]: inactive | outcome [13]: inactive | outcome [14]: inactive | Potency [16]: inactive | outcome [17]: inactive | Potency [18]: inactive | Potency [19]: inactive | Potency [20]: inactive

CC(C)(O)CCc1ccccc1
Potency [1]: inactive | Potency [2]: inactive | Potency [3]: inactive | Potency [4]: inactive | outcome [5]: inactive | Potency [6]: inactive | outcome [7]: inactive | Potency [9]: inactive | outcome [10]: inactive | outcome [11]: inactive | Potency [12]: inactive | outcome [13]: inactive | outcome [14]: inactive | Potency [16]: inactive | outcome [17]: inactive | Potency [18]: inactive | Potency [19]: inactive

CCN(CC)C(=O)N1CCN(C)CC1
Potency [1]: inactive | Potency [2]: inactive | Potency [3]: inactive | Potency [4]: inactive | outcome [5]: inactive | Potency [6]: inactive | fluorescence, relative to Rose Bengal [7]: 0.12% [at 18.6 µM] | fluorescence, % of triamterene [9]: -0.217% [at 18.6 µM] | fluorescence, % of fluorescent control [10]: 0.0039% [at 18.6 µM] | fluorescence, % of fluorescein [11]: -0.0466% [at 18.6 µM] | fluorescence, % of fluorescent control [12]: 0.0671% [at 18.6 µM] | activity change [13]: -0.0353% [at 18.6 µM] | fluorescence, % of fluorescent control [14]: 0.461% [at 18.6 µM] | fluorescence, % of Rose Bengal [15]: 0.0189% [at 18.6 µM] | fluorescence, % of fluorescent control [16]: -0.0488% [at 18.6 µM] | fluorescence, % of fluorescein control [17]: -0.0623% [at 18.6 µM] | fluorescence, % of fluorescent control [18]: 0.0195% [at 18.6 µM] | Potency [19]: 10.2 µM (active)

COc1cc(NS(=O)(=O)c2ccc(N)cc2)nc(C)n1
Potency [1]: inactive | Potency [2]: inactive | Potency [3]: inactive | Potency [4]: inactive | outcome [5]: inactive | Potency [6]: inactive | outcome [7]: inactive | Potency [9]: inactive | outcome [11]: inactive | Potency [12]: inactive | outcome [13]: inactive | outcome [14]: inactive | outcome [15]: inactive | Potency [16]: inactive | outcome [17]: inactive | Potency [18]: inactive | Potency [19]: inactive | Potency [20]: inactive

O=C1OC[C@H](Cc2cccc(O)c2)[C@H]1Cc1cccc(O)c1
Potency [1]: inactive | Potency [2]: inactive | Potency [3]: inactive | Potency [4]: inactive | outcome [5]: inactive | Potency [6]: 8.24 µM (active) | outcome [7]: inactive | outcome [8]: inactive | Potency [9]: inactive | outcome [11]: inactive | Potency [12]: inactive | outcome [13]: inactive | outcome [14]: inactive | Potency [16]: inactive | outcome [17]: inactive | Potency [18]: inactive | Potency [19]: inactive | Potency [20]: inactive
